Results on 40 molecules are retold here after PubChem BioAssay (NCATS).

Records with an inconclusive call do not appear. Where a call stands in place of a potency, no number is given. A number with no mark means an inactive call. The source made the active and inactive calls. Calls follow the shape of the dose curve; as a rule, active = well fitted cell-killing curve with a large enough effect; inconclusive = small, poorly fitted or top-dose-only effect; inactive = no such curve, though single readings can be large or run the other way.
Potency is read from the fitted curve at half-maximal effect.

This experiment in a line: qHTS of pediatric cancer cell lines to identify multiple opportunities for drug repurposing: Primary screen for Rh41 cells (AID 1347108). Also: nearly all actives have a fitted effect of over 70% in size.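 As to activity change, negative = cytotoxic: luminescence drop marks cytotoxic hits.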 The following applies: Rh41 rhabdomyosarcoma viability, CellTiter-Glo luminescence, 48 h; series mostly up to 46 µM. The source says: Drug repurposing or repositioning has been offered as a strategy for drug development in oncology programs. This approach has special potential for childhood cancers and other rare or orphan diseases, where the expected return on new drug development has been a disincentive to pharmaceuticals. […] In this project we exploit the poly-pharmacology of drugs to discover new indications via phenotypic screening of a panel of 19 well-characterized cell lines derived from solid tumors seen in children and adolescents. The goal is to identify approved drugs with previously unrecognized anticancer properties that has the potential to reveal new mechanisms and biological processes involved in carcinogenesis or drug resistance. We employed a titration-based paradigm (quantitative high-throughput screening or qHTS), where all compounds were tested at multiple concentrations for their effect on cell viability. Concentration-response curves (CRCs) were derived directly from the primary screen, and both potency and efficacy values were used to identify compounds with robust bioactivity profiles. We screened the NIH Chemical Genomics Center (NCGC) Pharmaceutical Collection (NPC) and Mechanism Interrogation Plate (MIPE) small molecule collections of approved and investigational compounds against these cell lines; and measured metabolically active cells after 48 hours of compound treatment as a proxy for cell viability. […] Assay Submitter: Nathalia J. Martinez, National Center for Advancing Translational Sciences, National Institutes of Health, Rockville, MD, USA; email: natalia.martinez@nih.gov Shen, M et al. Quantitative high-throughput phenotypic screening of pediatric cancer cell lines identifies multiple opportunities for drug repurposing. Oncotarget 2017 Dec 19;9(4):4758-4772. PMID 29435139.
The cells were obtained from University of North Carolina (UNC), Pediatric Preclinical Testing Program (PPT), and Coriell Institute (CI). qHTS cell viability assay: Cells were assayed in growth media at a density of 500-1,000 cells/well. Five microliters of cells were dispensed into 1,536-well, white, solid-bottom, TC-treated plates (Greiner Bio One) using a multidrop dispenser and incubated at 37 degrees C, 5% CO2, under a humidified atmosphere for 5 hours. Twenty-three nanoliters of compounds and controls (neutral control DMSO or positive control bortezomib at final concentration of 2.3 µM) were subsequently transferred by Kalypsys pintool. For primary screens, the MIPE collection was tested at 11-point dilutions (final concentrations range from 0.78 nM to 46 µM) and the NPC collection at 8-point dilutions (final concentrations range from 0.59 nM to 46 µM). Compounds tested in follow-up screens were assayed at 11-point dilutions. Cells were incubated for 48 hours, followed by addition of 3 µL of CellTiter-Glo (Promega). After a 15 min incubation at room temperature, samples were analyzed for luminescence intensity using a ViewLux High-throughput CCD imager equipped with clear filters.
For `CC(O)(CS(=O)(=O)c1ccc(F)cc1)C(=O)Nc1ccc(C#N)c(C(F)(F)F)c1` (stereo not given), the Potency is 3720 nM (active).
As for `NN=C(N)N`, the Potency entry was “inactive”.
On to `CC(C)(C)CC(C)(C)c1ccc(O)cc1`, for which the Potency result is “inactive”.
As for `Cn1c(CCCC(=O)O)nc2cc(N(CCCl)CCCl)ccc21`, the Potency result is “inactive”.
On the same count and under the same terms, the value for `Oc1ccccc1-c1ccccc1` was “inactive”; that for `COc1ccccc1N1CCNCC1` was “inactive”; that for `Cc1sc2c(c1C)C(c1ccc(Cl)cc1)=N[C@@H](CC(=O)OC(C)(C)C)c1nnc(C)n1-2` was 743 nM (active).
Take `C#CCN(C)[C@H](C)Cc1ccccc1`: the Potency result was “inactive”.
Consider `CC(C)NCC(O)c1ccccc1Cl` (stereo not given), for which the Potency result was “inactive”.
Turning to `CN1C[C@H](CNC(=O)OCc2ccccc2)C[C@@H]2c3cccc4c3c(cn4C)C[C@H]21`, the Potency entry is “inactive”.
As for `CC[N+]1(C)CCCC(OC(=O)C(O)(c2ccccc2)c2ccccc2)C1` (stereo not given), the Potency result is “inactive”.
For `NCC1(CC(=O)O)CCCCC1`, the Potency result was “inactive”.
On the same count and under the same terms, under `CCN(CC)CCOC(=O)C(O)(c1ccccc1)c1ccccc1` stands “inactive”; under `FC(F)(F)c1cccc(C2=CCN(CCc3ccc4ccccc4c3)CC2)c1`, “inactive”; under `Clc1cccc(N2CCNCC2)c1`, “inactive”.
In the case of `CCC(COC(=O)c1cc(OC)c(OC)c(OC)c1)(c1ccccc1)N(C)C` (stereo not given), the Potency entry is “inactive”.
As for `COc1ccc(C(=O)c2c(C)n(CCN3CCOCC3)c3ccccc23)cc1`, the Potency result is “inactive”.
`CCCN1CCC[C@@H]2Cc3nc(N)ncc3C[C@H]21`: the Potency result is “inactive”.
In the case of `CC(C)=CCOc1c2occc2cc2ccc(=O)oc12`, the Potency result is “inactive”.
For `CC(=O)Nc1cc([As](=O)(O)O)ccc1O`, the Potency entry was “inactive”.
With `CC(C)(C)NCC(O)c1cc(Cl)c(N)c(Cl)c1` (stereo not given), the Potency result was “inactive”.
Turning to `CCN(C(C)=O)c1cccc(-c2ccnc3c(C#N)cnn23)c1`, the Potency result was “inactive”.
`O=[N+]([O-])c1cc([As](=O)(O)O)ccc1O`: the Potency entry was “inactive”.
As to `N[C@@H](Cc1ccc(Oc2cc(I)c(O)c(I)c2)c(I)c1)C(=O)O`, the Potency entry was “inactive”.
In the case of `c1ccc(C2CC2)c(OCC2=NCCN2)c1`, the Potency result was “inactive”.
With `NCC(CC(=O)O)c1ccc(Cl)cc1` (stereo not given), the activity change, negative = cytotoxic was 9.97% [at 0.597 µM].
`CC(C)CC(N(C)C)C1(c2ccc(Cl)cc2)CCC1` (stereo not given): the Potency entry was “inactive”.
Take `CN1C(=S)CN=C(c2ccccc2)c2cc(Cl)ccc21`: the Potency entry is “inactive”.
In the case of `CC1OC(C)OC(C)O1` (stereo not given), the Potency entry was “inactive”.
For the molecule `COC[C@@H](NC(C)=O)C(=O)NCc1ccccc1`, the Potency entry is “inactive”.
With `Cc1ccc2c(c1)C1CN(C)CCC1N2` (stereo not given), the Potency result was “inactive”.
Take `COc1ccc2c(c1OC)CN1CCc3cc4c(cc3C1C2)OCO4` (stereo not given): the Potency result is “inactive”.
As for `CCCC1CCCCN1` (stereo not given), the Potency entry was “inactive”.
As for `CC1NCCOC1c1ccccc1` (stereo not given), the Potency entry is “inactive”.
Same read-out and setting: under `O=P1(NCCCl)OCCCN1CCCl` (stereo not given) stands “inactive”; under `CCOP(=S)(OCC)Oc1cc(C)nc(C(C)C)n1`, “inactive”.
Regarding `O=C1NCN(c2ccccc2)C12CCN(CC1COc3ccccc3O1)CC2` (stereo not given), the Potency result is “inactive”.
Still for that read-out and setting: under `CCC(C(N)=O)N1CCCC1=O` (stereo not given) stands “inactive”.
On the same count and under the same terms, the value for `CCCC(C)(COC(N)=O)COC(=O)NC(C)C` (stereo not given) was “inactive”.
Still for that read-out and setting: under `Clc1ccc(CCC(Cn2ccnc2)Sc2c(Cl)cccc2Cl)cc1` (stereo not given) stands “inactive”.
